Data on seven molecules can be found in PubChem BioAssay (EPA / NIEHS).

By AC50 is commonly meant the concentration giving half of the maximal activity seen.

The structures appear in SMILES notation. Inconclusive results are not listed. Active and inactive are the calls of the source. How the source made its calls, unless noted: active means hit-call score of the fitted dose curve at least 0.9, where 1 is the maximum; inactive means score below 0.9.

Read-out in test [1]: E-selectin (Homo sapiens) (UniProt P16581)
Briefly: BSK_3C_Eselectin: BioMAP Diversity Plus: 3C Assay for Eselectin Biomarker Activity (AID 2283015).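 Further: cell surface E-selectin protein quantified by ELISA 24 h after dosing.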 The conditions noted are these: primary human endothelial cells (HUVEC); actives raise or lower the signal. The method in brief: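 Primary human umbilical vein endothelial cells (3C system) were dosed with chemical and cell-surface E-selectin measured by ELISA 24 h later. Bidirectional curve fitting used DMSO as negative control and baseline.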

Read-out in test [2]: Interleukin-1 alpha (IL1a), IL1A (gene 3552)
Briefly: BSK_BE3C_IL1a: BioMAP Diversity Plus: BE3C Assay for Interleukin-1 alpha (IL1a) Biomarker Activity (AID 2283016). The conditions noted are these: primary human bronchial epithelial cells; actives raise or lower the signal. The method in brief: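 Signal from IL-1a ELISA, taken 24 h after chemical dosing of human bronchial epithelial cells, is compared with DMSO as baseline using bidirectional curve fitting.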

Read-out in test [3]: Monocyte Chemoattractant Protein-1 (MCP1), CCL2 (gene 6347)
In words: BSK_3C_MCP1: BioMAP Diversity Plus: 3C Assay for Monocyte Chemoattractant Protein-1 (MCP1) Biomarker Activity (AID 2283017). The conditions noted are these: primary human endothelial cells (HUVEC); actives raise or lower the signal. The procedure, abridged:
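Primary human umbilical vein endothelial cells (3C system) were exposed to test chemical for 24 h, after which MCP-1 was quantified by ELISA. Activity was fitted bidirectionally against DMSO as negative control and baseline.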

Read-out in test [4]: Monocyte Chemoattractant Protein-1 (MCP1), CCL2 (gene 6347)
Briefly: BSK_4H_MCP1: BioMAP Diversity Plus: 4H Assay for Monocyte Chemoattractant Protein-1 (MCP1) Biomarker Activity (AID 2283018). The conditions noted are these: primary human endothelial cells (HUVEC); actives raise or lower the signal. The method in brief:
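Endothelial cells from umbilical vein were treated with test chemical, then after 24 h MCP-1 levels were quantified by ELISA; endpoint values came from bidirectional fitting with DMSO as baseline of activity.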

Read-out in test [5]: Human Leukocyte Antigen - DR isotype (HLADR), HLA-DRA (gene 3122)
Briefly: BSK_3C_HLADR: BioMAP Diversity Plus: 3C Assay for Human Leukocyte Antigen - DR isotype (HLADR) Biomarker Activity (AID 2283019). The conditions noted are these: primary human endothelial cells (HUVEC); actives raise or lower the signal. The method in brief: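 Primary human umbilical vein endothelial cells (3C system) were dosed with compound and cell-surface HLA-DR was quantified by ELISA at 24 h. Activity was fitted bidirectionally against DMSO as negative control and baseline.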

Read-out in test [6]: Interleukin-8 (IL8), CXCL8 (gene 3576)
In words: BSK_3C_IL8: BioMAP Diversity Plus: 3C Assay for Interleukin-8 (IL8) Biomarker Activity (AID 2283020). The conditions noted are these: primary human endothelial cells (HUVEC); actives raise or lower the signal. The method in brief:
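Endothelial primary cells of human umbilical vein origin are dosed with chemical; after 24 h the IL-8 biomarker is measured by ELISA, and concentration–response is fitted in both directions versus DMSO.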

Read-out in test [7]: Monokine induced gamma interferon (MIG), CXCL9 (gene 4283)
In words: BSK_3C_MIG: BioMAP Diversity Plus: 3C Assay for Monokine induced gamma interferon (MIG) Biomarker Activity (AID 2283021). The conditions noted are these: primary human endothelial cells (HUVEC); actives raise or lower the signal. The procedure, abridged: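 Endothelial primary cells (human umbilical vein) are dosed with test chemical in the 3C system. MIG levels are measured by ELISA at 24 h and fitted in both directions relative to DMSO.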

Test [8] addresses human Vitamin D Receptor (VDR), VDR (gene 7421) (UniProt P11473). In words: ATG_VDR_TRANS: Attagene TRANS-FACTORIAL HepG2 Assay for human Vitamin D Receptor (VDR) (AID 2283022; active means hit-call score of the fitted dose curve at least 0.9, where 1 is the maximum). The method in brief: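 HepG2 cells were transiently transfected with multiple GAL4-UAS reporter units, so signal reflects exogenous chimeric receptor-Gal4 activity. After 24 h compound exposure, reporter mRNA was measured by RT-PCR, fluorescent labelling and capillary electrophoresis, fitted for gain of signal versus DMSO.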

Test [9] in a line: BSK_3C_SRB: Viability Assessment in the BioMAP Diversity Plus: 3C Assay (AID 2283023).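 Further: fitted both ways against DMSO so a hit may be signal rise or drop.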 The conditions noted are these: primary human endothelial cells (HUVEC). The method in brief: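 Primary human umbilical vein endothelial cells in the 3C system were read 24 h after compound dosing. Total protein was stained with 0.1% sulforhodamine B after 10% TCA fixation and read at 560 nm, with bidirectional fitting against DMSO as baseline.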

Read-out in test [10]: Matrix Metallopeptidase 1 (MMP1), MMP1 (gene 4312)
In words: BSK_BE3C_MMP1: BioMAP Diversity Plus: BE3C Assay for Matrix Metallopeptidase 1 (MMP1) Biomarker Activity (AID 2283024). The conditions noted are these: primary human bronchial epithelial cells; actives raise or lower the signal. The method in brief: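 MMP1 signal, measured by ELISA after a 24 h chemical exposure of human primary bronchial epithelial cells, is analysed with bidirectional fitting using DMSO as negative control.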

Read-out in test [11]: Pselectin, SELP (gene 6403)
Briefly: BSK_4H_Pselectin: BioMAP Diversity Plus: 4H Assay for Pselectin Biomarker Activity (AID 2283026). The conditions noted are these: primary human endothelial cells (HUVEC); actives raise or lower the signal. The method in brief: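 Endothelial primary cells (human umbilical vein) are dosed, incubated 24 h, and assayed for surface P-selectin by ELISA; responses in either direction are fitted relative to the DMSO negative control.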

The nature of test [12]: BSK_4H_SRB: Viability Assessment in the BioMAP Diversity Plus: 4H Assay (AID 2283027).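 Further: cells exposed to compound for 24 h before staining.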 The conditions noted are these: primary human endothelial cells (HUVEC). The procedure, abridged:
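Cytotoxicity readout: sulforhodamine B (0.1%) staining of total protein after 10% TCA fixation, measured at 560 nm in human umbilical vein endothelium at 24 h. DMSO set the baseline; fitting was bidirectional.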

Test [13] is described as follows: BSK_BE3C_SRB: Viability Assessment in the BioMAP Diversity Plus: BE3C Assay (AID 2283028). The conditions noted are these: primary human bronchial epithelial cells. The procedure, abridged: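 Human primary bronchial epithelial cells were exposed to test chemicals for 24 h. Total protein in parallel cultures was then measured by staining with 0.1% sulforhodamine B after 10% TCA fixation, with absorbance read at 560 nm. Activity was fitted bidirectionally against DMSO.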

Read-out in test [14]: Thrombomodulin, THBD (gene 7056)
In words: BSK_3C_Thrombomodulin: BioMAP Diversity Plus: 3C Assay for Thrombomodulin Biomarker Activity (AID 2283029). The conditions noted are these: primary human endothelial cells (HUVEC); actives raise or lower the signal. The procedure, abridged:
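Endothelial cells from umbilical vein are dosed with test chemical and incubated 24 h. Thrombomodulin is then quantified by ELISA, with DMSO serving as negative control and activity baseline.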

Read-out in test [15]: Urokinase-type plasminogen activator receptor (uPAR), PLAUR (gene 5329)
Briefly: BSK_4H_uPAR: BioMAP Diversity Plus: 4H Assay for Urokinase-type plasminogen activator receptor (uPAR) Biomarker Activity (AID 2283030). The conditions noted are these: primary human endothelial cells (HUVEC); actives raise or lower the signal. The procedure, abridged: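 Primary human umbilical vein endothelial cells were exposed to chemical for 24 h before cell-surface uPAR was quantified by ELISA. Activity was fitted bidirectionally against the DMSO negative control baseline.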

Test [16] addresses human Thyroid Receptor alpha (THRa1), THRA (gene 7067) (UniProt P10827). In words: ATG_THRa1_TRANS: Attagene TRANS-FACTORIAL HepG2 Assay for human Thyroid Receptor alpha (THRa1) (AID 2283014; active means hit-call score of the fitted dose curve at least 0.9, where 1 is the maximum). The method in brief:
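HepG2 cells transiently transfected with multiplexed GAL4-UAS reporter units for exogenous chimeric THRa1-Gal4; reporter mRNA measured 24 h after dosing by RT-PCR, 6-FAM labelling, HpaI digestion and capillary electrophoresis. Gain-of-signal fitted versus DMSO baseline.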

Test [17] is described as follows: BSK_3C_Vis: BioMAP Diversity Plus: 3C Assay for Morphology Visualization (AID 2283025).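 Further: fitted both ways so gain or loss versus DMSO counts.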 The conditions noted are these: primary human endothelial cells (HUVEC). The method in brief:
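Morphology read by light microscopy serves as a background control for the multiplexed 3C assay in human umbilical vein endothelial cells, taken 24 h after dosing, with DMSO as the negative control and bidirectional curve fitting.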

Test [18] has as its target human Retinoid X Receptor beta (RXRb), RXRB (gene 6257) (UniProt P28702). In words: ATG_RXRb_TRANS: Attagene TRANS-FACTORIAL HepG2 Assay for human Retinoid X Receptor beta (RXRb) (AID 2283013; active means hit-call score of the fitted dose curve at least 0.9, where 1 is the maximum). The method in brief:
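Chimeric receptor-Gal4 activity was assessed in transiently transfected human HepG2 cells after 24 h exposure. Transcripts from GAL4-UAS reporters were quantified by fluorescent RT-PCR and capillary electrophoresis, with DMSO as negative control and baseline.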

Sequence of E-selectin (Homo sapiens) (P16581 whole entry, looked up): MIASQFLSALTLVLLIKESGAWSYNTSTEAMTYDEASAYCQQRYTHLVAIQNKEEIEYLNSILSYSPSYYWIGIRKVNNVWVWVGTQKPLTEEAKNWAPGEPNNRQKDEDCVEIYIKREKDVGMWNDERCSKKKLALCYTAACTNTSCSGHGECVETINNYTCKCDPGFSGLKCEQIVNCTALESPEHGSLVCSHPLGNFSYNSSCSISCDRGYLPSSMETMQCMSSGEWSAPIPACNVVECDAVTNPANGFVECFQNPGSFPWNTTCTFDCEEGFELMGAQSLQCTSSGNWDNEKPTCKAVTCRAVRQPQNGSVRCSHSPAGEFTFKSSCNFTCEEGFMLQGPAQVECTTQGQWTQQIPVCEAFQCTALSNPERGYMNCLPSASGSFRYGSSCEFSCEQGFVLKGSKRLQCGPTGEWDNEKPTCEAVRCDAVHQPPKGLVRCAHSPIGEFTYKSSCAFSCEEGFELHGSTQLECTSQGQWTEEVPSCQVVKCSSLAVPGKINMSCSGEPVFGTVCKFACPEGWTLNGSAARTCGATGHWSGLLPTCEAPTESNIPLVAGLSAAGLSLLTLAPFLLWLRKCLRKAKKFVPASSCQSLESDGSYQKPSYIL
Sequence of human Vitamin D Receptor (VDR), VDR (gene 7421) (P11473 whole entry, looked up, the tested form may be a part): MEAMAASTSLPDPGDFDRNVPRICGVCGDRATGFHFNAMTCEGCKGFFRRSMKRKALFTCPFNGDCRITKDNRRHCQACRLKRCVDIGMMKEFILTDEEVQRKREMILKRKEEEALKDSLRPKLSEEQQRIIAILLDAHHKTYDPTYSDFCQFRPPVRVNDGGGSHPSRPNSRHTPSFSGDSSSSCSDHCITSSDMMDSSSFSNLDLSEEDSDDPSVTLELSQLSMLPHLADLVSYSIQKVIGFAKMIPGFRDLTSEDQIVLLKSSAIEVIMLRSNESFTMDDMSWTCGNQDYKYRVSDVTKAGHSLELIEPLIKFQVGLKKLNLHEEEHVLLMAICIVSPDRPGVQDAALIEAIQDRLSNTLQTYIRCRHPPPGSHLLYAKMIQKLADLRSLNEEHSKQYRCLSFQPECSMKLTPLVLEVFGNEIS
Sequence of human Thyroid Receptor alpha (THRa1), THRA (gene 7067) (P10827 whole entry, looked up, the tested form may be a part): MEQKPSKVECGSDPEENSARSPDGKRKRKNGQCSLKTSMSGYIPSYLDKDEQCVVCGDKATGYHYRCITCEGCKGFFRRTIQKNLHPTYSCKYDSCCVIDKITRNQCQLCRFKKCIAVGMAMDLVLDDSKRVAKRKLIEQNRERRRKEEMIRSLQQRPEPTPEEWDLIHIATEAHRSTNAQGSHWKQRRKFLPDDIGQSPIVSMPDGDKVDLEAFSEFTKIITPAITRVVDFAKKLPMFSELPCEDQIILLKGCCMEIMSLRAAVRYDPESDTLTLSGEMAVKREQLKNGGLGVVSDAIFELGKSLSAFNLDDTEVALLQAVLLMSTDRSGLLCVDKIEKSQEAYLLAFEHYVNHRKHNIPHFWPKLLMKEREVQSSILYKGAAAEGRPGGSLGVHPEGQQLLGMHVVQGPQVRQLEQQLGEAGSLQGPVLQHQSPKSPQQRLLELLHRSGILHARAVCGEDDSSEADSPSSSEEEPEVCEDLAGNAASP
Sequence of human Retinoid X Receptor beta (RXRb), RXRB (gene 6257) (P28702 whole entry, looked up, the tested form may be a part): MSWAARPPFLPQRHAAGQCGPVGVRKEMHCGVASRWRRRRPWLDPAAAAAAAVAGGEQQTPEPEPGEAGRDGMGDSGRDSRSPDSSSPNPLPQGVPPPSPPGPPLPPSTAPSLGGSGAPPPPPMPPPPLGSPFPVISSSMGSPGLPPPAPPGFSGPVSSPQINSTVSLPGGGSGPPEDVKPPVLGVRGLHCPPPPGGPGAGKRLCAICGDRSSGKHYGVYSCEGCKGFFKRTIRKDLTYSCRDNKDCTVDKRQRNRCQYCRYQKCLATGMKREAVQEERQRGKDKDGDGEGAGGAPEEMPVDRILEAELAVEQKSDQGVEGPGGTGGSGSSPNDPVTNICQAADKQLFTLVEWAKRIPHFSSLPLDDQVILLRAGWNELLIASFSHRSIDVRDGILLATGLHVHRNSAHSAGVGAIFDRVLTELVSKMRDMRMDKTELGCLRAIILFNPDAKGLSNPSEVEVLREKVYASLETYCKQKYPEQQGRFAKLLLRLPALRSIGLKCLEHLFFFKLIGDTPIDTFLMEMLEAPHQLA

Turning to `CN1CCN(Cc2cc(-c3ccc4[nH]c(=O)oc4c3)co2)[C@@H](c2ccc(F)cc2)C1`, the outcome in test [1], in [2], in test [6], in test [7], in test [8] and in [10] was inactive. In addition, the outcome in [12], in test [13] and in test [14] was inactive. Further, the AC50 in test [3] was 17.6 µM (active); in [4], 3.68 µM (active); in test [5], 27.6 µM (active); in test [9], 28.2 µM (active); in test [11], 17.6 µM (active); in test [15] it was 11.3 µM (active).

`CCCCCCCCCCCCCCCC`: the call in test [16], in test [1], in [2], in [3], in [4] and in test [5] was inactive. Moreover, the result in [6], in test [7], in test [10], in test [17], in test [11] and in [12] was inactive. Further, the outcome in test [13], in test [14] and in test [15] was inactive.

Consider `O=c1[nH]cc(F)c(=O)[nH]1`, for which the call in test [18], in test [1], in [2], in [3], in [4] and in [5] was inactive. For the same molecule, the result in [6], in test [7], in test [8], in [10], in test [17] and in test [11] was inactive. Also, the outcome in test [12] and in [14] was inactive. The AC50 in test [9] was 20.4 µM (active).

As for `OC[C@@H](O)[C@@H](O)[C@H](O)[C@H](O)CO`, the result in test [1], in test [2], in [3], in [4], in test [5] and in test [6] was inactive. The outcome in [7], in test [10], in test [17], in [11], in test [12] and in test [13] was inactive. The outcome in test [14] and in test [15] was inactive.

Regarding `COCCOCCOC`, the outcome in test [16], in test [1], in [2], in test [3], in test [4] and in [5] was inactive. The outcome in test [6], in test [7], in [9], in test [10], in test [17] and in [11] was inactive. Also, the result in [12], in test [14] and in [15] was inactive.

On to `COc1cc(/C=C/C(=O)CC(=O)/C=C/c2ccc(O)c(OC)c2)ccc1O`, for which the call in [8] was inactive.

With `C=CCc1ccc(O)c(OC)c1`, in test [18], the AC50 was 63.2 µM (active). In addition, the outcome in [1], in test [2], in test [3], in test [4], in test [5] and in [6] was inactive. Further, the outcome in [9], in [10], in [17], in [11], in test [12] and in test [14] was inactive. Moreover, in [15], the outcome was inactive.
